Test results from PubChem BioAssay AID2075 (NMMLSC, 2009).
Active and inactive are the calls of the source. The rule behind the calls is not given here.

target: Apoptosis regulator Bcl-2 (Homo sapiens) (UniProt P10415); assay: inhibitors of Bim-Bcl-2 binding, confirmation, biochemical, dose response, multiplexed HTS hits (AID 2075); conditions: bead-based flow cytometry, Bim peptide-Bcl-2 binding; series mostly up to 100 µM
Sequence (P10415 whole entry, looked up): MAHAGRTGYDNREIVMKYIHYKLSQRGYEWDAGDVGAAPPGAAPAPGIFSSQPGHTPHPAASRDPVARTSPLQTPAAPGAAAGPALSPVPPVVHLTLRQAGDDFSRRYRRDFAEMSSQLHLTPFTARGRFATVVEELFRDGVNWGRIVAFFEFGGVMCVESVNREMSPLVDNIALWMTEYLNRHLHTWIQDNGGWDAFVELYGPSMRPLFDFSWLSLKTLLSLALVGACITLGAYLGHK

Row | SMILES | outcome
1 | O=C1/C(=C\c2ccco2)NC(=S)N1c1ccccc1 | inactive
2 | COc1ccc(N2C(=O)C(Cl)=C(Oc3cccc(OC)c3)C2=O)cc1 | inactive
3 | CCOc1ccccc1CNc1ccc(O)cc1 | inactive
4 | CCN(CC)c1ccc(NC(=O)COc2ccccc2C)cc1S(=O)(=O)Nc1ccccc1OC | inactive
5 | O=c1c2c(n3nnnc3n1Cc1ccccc1)-c1ccccc1CC21CCCC1 | inactive
6 | Cc1ccc(-c2cc(-c3ccc(C)o3)nc(N)c2C#N)cc1 | inactive
7 | Cc1ccc(-c2cc(C(=O)Nc3nccs3)c3ccccc3n2)o1 | inactive
8 | Cc1cc(-c2cc(-c3ccc(Cl)cc3)nc(N)c2C#N)co1 | inactive
9 | O=C(/C=C/c1ccc(-c2ccccc2[N+](=O)[O-])o1)c1ccccc1 | inactive
10 | CNC(CC(=O)c1ccc([N+](=O)[O-])cc1)C(Cl)(Cl)Cl (stereo not drawn) | inactive
11 | CC(=O)Nc1ccc(-n2cc(-c3ccccc3)[nH]c2=S)cc1 | inactive
12 | COc1cc(CNc2ccc3[nH]c(=O)[nH]c3c2)cc(Br)c1OCC(=O)NC(C)(C)C | inactive
13 | S=c1[nH]cc(-c2ccccc2)n1-c1ccccc1 | inactive
14 | CCN(CC)c1ccc(NC(=O)c2ccccc2F)cc1S(=O)(=O)Nc1ccccc1OC | inactive
15 | Oc1ccc(NCc2ccccc2OCc2ccccc2)cc1 | inactive
16 | O=C(Nc1nnc(COc2ccc(Cl)cc2)s1)c1ccco1 | inactive
17 | CCN(CC)c1ccc(NC(=O)c2ccccc2Br)cc1S(=O)(=O)Nc1ccccc1OC | inactive
18 | C=CS(=O)(=O)c1sc(Cl)c(N2CCOCC2)c1[N+](=O)[O-] | inactive
